Screens from PubChem.
Rows were chosen to be rich in hits. Some 2.3% of all compounds tested hit in one or more screens of this group.
aSyn yeast inh: qHTS of alpha-syn Inhibitors; Potency, µM (series often up to 46.1 µM), usual class: activators; 370,000 compounds, 0.14% hits; Yeast expressing alpha-synuclein, growth rescue, BacTiter-Glo, 24 h; note: nearly all actives have a fitted effect of over 65% in size
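Screening used galactose-induced yeast with toxic alpha-synuclein levels, exposed to compound for 24 hr at 30 deg C. Cell growth, read with BacTiter-Glo luminescence, gave the measured signal.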
FUS yeast rescue: qHTS for Suppressors of FUS Proteinopathy: Primary screen using FUS-linked yeast assay | S. cerevisiae FUS-expressing, growth rescue, OD600, 24 h | Potency, µM (titrated, usually from 76.6 µM), most hits filed as activators | 390,000 compounds, 0.24% hits | AID 1347120, 2019; note: nearly all actives have a fitted effect of over 55% in size
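Read-out: OD at 600 nm after 24hr at 30C, reporting rescue of FUS-induced yeast toxicity. Cells at OD 0.005 in galactose (2%) minimal medium; compounds tested in a dilution series; CP55940 titration from 92uM final as control.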
TDP-43 yeast inh: qHTS of TDP-43 Inhibitors | TDP-43 expressing yeast growth rescue, BacTiter-Glo, 24 h | Potency, µM (highest dose often 46.1 µM), hits mostly activators | 410,000 compounds, 1.8% hits | AID 652104, 2013; note: nearly all actives have a fitted effect of over 50% in size
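Readout is BacTiter-Glo luminescence of cell growth, so inhibitors register as activators. TDP-43-expressing yeast at OD600=0.02 in galactose medium, after raffinose pregrowth to mid-log, were incubated with compound for 24 hr at 30 deg C.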
uPA generation: qHTS for Inhibitors of Cell Surface uPA Generation; cell surface uPA generation assay, qHTS; AID 540303, 2011; Potency, µM (series often up to 38.3 µM), most hits filed as inhibitors; 330,000 compounds, 0.31% hits; active = well fitted inhibition curve with a large enough effect; inconclusive = small, poorly fitted or top-dose-only effect; inactive = no such curve, though single readings can be large or run the other way; tested in mouse RAW 264.7 cells; note: nearly all actives have a fitted effect of over 55% in size
Abeta yeast res: qHTS for compounds that reverse cellular toxicity of Amyloid beta (A-beta) peptide in yeast: Primary Screen | Potency, µM (highest dose often 46.1 µM), hits mostly activators | yeast expressing A-beta42, growth rescue, OD600, 48 h; response scale: 0% DMSO, 100% iron-clioquinol control | 410,000 compounds, 0.063% hits; note: nearly all actives have a fitted effect of over 55% in size
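Growth rescue measured by 600 nm absorbance after 48 h yeast culture at 30 C with compound. Values normalized between DMSO and an equimolar ferric chloride plus clioquinol control.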
Chronic BCR inh: qHTS Assay to Find Inhibitors of Chronic Active B-Cell Receptor Signaling; Potency, µM (series often up to 46.1 µM), most hits filed as inhibitors; ABC-DLBCL IkBa-CBG/CBR reporter, luminescence ratio, 4 h; 340,000 compounds, 0.05% hits; active = well fitted inhibition curve with a large enough effect in the signal ratio, with a control signal flat, not every such curve was filed as active; inconclusive = small, poorly fitted or top-dose-only effect, or effect the other way, or a change in a side signal; the % refers to the signal ratio
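Compounds up to 46 uM were incubated four hours with TMD8 cells whose green CBG68 luciferase is fused to IkappaBalpha; red CBR luminescence normalised the signal, and concentration-effect curves were fitted to fusion, red and ratio data.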
Large screens that a line does not name were inactive. Unless noted, calls come from the whole dose curve; as a rule, active = well fitted curve in the direction sought with a large enough effect; inconclusive = small, poorly fitted or top-dose-only effect, or another doubt; inactive = no such curve, though single readings can be large; an effect the other way counts as inactive or inconclusive.

Cc1cccc(NC(=S)NCCc2ccccc2)c1C	TDP-43 yeast inh 17.8µM
CCOCCCN(C(=O)Nc1ccc(CC)cc1)C1CCN(C(C)=O)CC1	none
O=C(NC(=S)NCCc1ccc(Cl)cc1)c1ccco1	TDP-43 yeast inh 14.1µM, Abeta yeast res inconclusive, Chronic BCR inh inconclusive
COc1ccc(N2CCN(c3nc(-c4cccs4)nc4ccccc34)CC2)cc1	FUS yeast rescue inconclusive, TDP-43 yeast inh 13µM
O=C(CC1SC(=Nc2ccc(OC(F)F)cc2)N(CCN2CCOCC2)C1=O)Nc1ccc(F)cc1F (stereo unspecified)	none
CN(C)C(CNC(=O)c1ccc(NS(=O)(=O)c2cccc([N+](=O)[O-])c2)cc1)c1ccco1 (stereo unspecified)	none
COC(=O)c1nnn(-c2cccc(C)c2)c1C(=O)OC	none (no result: aSyn yeast inh, uPA generation, Chronic BCR inh)
O=c1c2ccccc2nnn1Cc1ccccc1	TDP-43 yeast inh 18µM, Chronic BCR inh inconclusive
CC1(C)CC(=O)C(C=NCCN2CCNC2=O)=C(O)C1	Chronic BCR inh inconclusive
CC(=O)c1cccc(N(C(=O)CNC(=O)c2ccco2)C(C(=O)NCC2CCCO2)c2ccccc2)c1 (stereo unspecified)	none
C=CCNc1nc(-c2ccc3c(c2)OCCO3)cs1	uPA generation inconclusive (no result: Chronic BCR inh)
CC(=O)/C(=C/c1ccccc1)C(=O)Nc1ccccc1C	aSyn yeast inh inconclusive, TDP-43 yeast inh 2.51µM, uPA generation 2.82µM
CCN(C(=O)CSc1ncn[nH]1)C1CCCCC1	none (no result: uPA generation)
Cc1ccc(-c2nc(P(=O)(c3ccccc3)c3ccccc3)c(N3CCOCC3)o2)cc1	none
CC(=O)Oc1cc(O)c2c(=O)c(OC(C)=O)c(-c3ccc(OC(C)=O)c(OC(C)=O)c3)oc2c1	uPA generation 10µM (no result: Chronic BCR inh)
COc1ccc(C(C#N)=Cc2ccccc2OC)cc1	TDP-43 yeast inh 20µM (no result: uPA generation, Chronic BCR inh)
CC(C)C(c1nnnn1C1CCCC1)N1CCN(C(=O)c2ccco2)CC1 (stereo unspecified)	none
O=C(CN1C(=O)c2ccccc2C1=O)NCc1ccncc1	none (no result: uPA generation)
O=C(O)c1cccc(-c2csc(C(O)c3ccc(F)c(F)c3)n2)c1 (stereo unspecified)	TDP-43 yeast inh inconclusive (no result: uPA generation, Chronic BCR inh)
C=CCn1c2ccccc2c(=O)c2cc(C#CC[C@@H](C)O)ccc21	uPA generation 3.98µM
CC1(S(=O)(=O)O)CC(=O)c2ccccc2C1=O (stereo unspecified)	uPA generation 7.9µM, Chronic BCR inh inconclusive
COc1ccc(-c2cccc(NS(=O)(=O)c3cc(C(F)(F)F)ccc3Cl)c2)nn1	none (no result: aSyn yeast inh, uPA generation, Chronic BCR inh)
CC1(c2ccc(F)cc2)OC(=O)c2c1ccc1ccccc21 (stereo unspecified)	TDP-43 yeast inh 12.6µM (no result: uPA generation, Chronic BCR inh)
COc1ccc(-c2ccnc(-c3ccc(O)cc3)n2)cc1	Chronic BCR inh inconclusive
O=C(NCC1CC1)c1ccc2c3n(nc2c1)-c1ccccc1CO3	uPA generation 1.4µM, Chronic BCR inh inconclusive
O=C(O)CN1C(=O)/C(=C\c2cccc(OCc3ccc(Cl)cc3)c2)SC1=S	TDP-43 yeast inh inconclusive, Abeta yeast res inconclusive
CCN1C(=O)[C@H]2[C@@H](c3ccc(C)cc3)N3C(=O)N(c4cccc(C)c4)C(=O)[C@@]3(Cc3ccccc3)[C@H]2C1=O	none
COc1ccc(S(=O)(=O)N(C)CC(=O)NCc2ccccc2)cc1OC	none
Cc1ccc(Sc2ccc([N+](=O)[O-])cc2[N+](=O)[O-])nc1	TDP-43 yeast inh inconclusive, Chronic BCR inh inconclusive
O=C(COC(=O)c1cccc(S(=O)(=O)N2CCCCCC2)c1)Nc1ccccc1C(F)(F)F	none
CC1(C(=O)NS(=O)(=O)c2cccc(OC(F)F)c2)CCN1C(=O)Cc1cccs1 (stereo unspecified)	TDP-43 yeast inh inconclusive (no result: uPA generation, Chronic BCR inh)
CC1=NN(/C(=N\c2nnc(C)s2)Nc2ccccc2)[C@H](c2cccc3ccccc23)S1	FUS yeast rescue inconclusive, TDP-43 yeast inh inconclusive, Chronic BCR inh inconclusive
O=C(CCl)Nc1ccccc1Sc1ccc(Cl)cc1	TDP-43 yeast inh 11.2µM, Chronic BCR inh inconclusive (no result: aSyn yeast inh)
O=C(NCc1ccccc1)c1ccc(CS(=O)(=O)Cc2ccccc2F)o1	none
CC(=O)c1c(N2CCOCC2)nc(=O)n(-c2ccccc2)c1C	none
COc1cccc(/C=N/NC(=O)c2cc3c(OC)ccc(OC)c3[nH]2)c1O	uPA generation 6.3µM, Chronic BCR inh 3.2µM
O=[N+]([O-])c1ccc(F)cc1OCc1cccc(S(=O)(=O)N2CCOCC2)c1	none
O=C(NCCC1=CCCCC1)c1cc(COc2ccc(F)cc2Cl)on1	none
O=C(Nc1nc(-c2cccs2)cs1)c1ccc(Cl)cc1	TDP-43 yeast inh 35µM, Chronic BCR inh inconclusive
Cn1nc(-c2ccc(OCC(=O)Nc3ccccc3)cc2)c2ccccc2c1=O	TDP-43 yeast inh 15.8µM (no result: aSyn yeast inh)
Cn1c(=O)c2c(nc(NC(Cc3ccccc3)C(=O)O)n2Cc2ccccc2)n(C)c1=O (stereo unspecified)	Chronic BCR inh inconclusive
Cc1nc2ccccc2n1CC(O)COc1ccc(C(=O)O)cc1 (stereo unspecified)	none (no result: aSyn yeast inh, uPA generation, Chronic BCR inh)
COc1cccc(C(=O)Nc2cc(NC(=O)c3cccs3)ccc2C)c1OC	TDP-43 yeast inh 11µM, uPA generation inconclusive, Chronic BCR inh inconclusive
COc1ccc(CCNC(=S)Nc2cccc(C)c2C)cc1	aSyn yeast inh inconclusive, TDP-43 yeast inh inconclusive (no result: FUS yeast rescue)
Cc1ccc2c(c1)C(=O)N1[C@H]3c4cc(Cl)ccc4OC[C@@H]3[C@H](c3ccccc3)[C@]1(C)C(=O)N2	uPA generation inconclusive, Chronic BCR inh inconclusive
Cc1ccc(C(=O)/C=C/Nc2ccccc2C(N)=O)o1	aSyn yeast inh 11.2µM, uPA generation inconclusive (no result: Chronic BCR inh)
CC(=O)N1N=C(c2ccco2)CC1c1ccc(Br)cc1 (stereo unspecified)	TDP-43 yeast inh 20µM
FC(F)(F)c1ccccc1Cc1c(C2CCCCC2)nc2ccc(Br)cn12	TDP-43 yeast inh inconclusive (no result: uPA generation, Chronic BCR inh)
Cc1ccc2oc(=O)n(CCCOc3ccccc3)c2c1	TDP-43 yeast inh 35.5µM, Chronic BCR inh inconclusive
Cc1c(C#N)c(NC(=O)CCl)n(Cc2cccs2)c1C	uPA generation 5.01µM, Chronic BCR inh inconclusive
Cc1cccc(S(=O)(=O)N(C)C[C@H]2OCc3cnnn3CCCC(=O)N([C@H](C)CO)C[C@H]2C)c1	none (no result: uPA generation, Chronic BCR inh)
O=C(Cc1ccc(F)cc1)Nc1nc(-c2ccc(F)cc2)cs1	aSyn yeast inh inconclusive
CCOC(=O)C1=CCN(S(=O)(=O)c2ccccc2F)C1c1ccc(C)cc1 (stereo unspecified)	none (no result: uPA generation, Chronic BCR inh)
O=S(=O)(NCC(c1cccs1)S(=O)(=O)c1ccccc1)c1ccc(F)c(C(F)(F)F)c1 (stereo unspecified)	TDP-43 yeast inh inconclusive (no result: aSyn yeast inh, uPA generation)
O=Nc1c(O)n(Cc2ccc(Cl)c(Cl)c2)c2ccccc12	aSyn yeast inh 12.6µM
CC(C)CC(=O)N1CCN(c2ccc([N+](=O)[O-])cc2Cl)CC1	aSyn yeast inh inconclusive, TDP-43 yeast inh 12.6µM
COc1ccccc1NC(=O)Cn1nc(-c2ccc(C)cc2)c2c(c1=O)CCCC2	TDP-43 yeast inh 31.6µM (no result: aSyn yeast inh, uPA generation, Chronic BCR inh)
